Laboratory results as given in publication PMC7862700, “An all-to-all approach to the identification of sequence-specific readers for epigenetic DNA modifications on cytosine”.

Legend:
Experiment in all cases: DAPPL (digital affinity profiling via proximity ligation, sequencing); 10 mM Tris-HCl pH 7.5, 50 mM NaCl, 1 mM DTT, 4% glycerol, room temperature, 30 min; GST-TFs on glutathione beads, 16-mer random dsDNA library, 0.1% formaldehyde crosslink after washing; high values mean tight binding
FEV = biological target: T1, FEV (Homo sapiens, UniProt Q99581 1-238); conditions: protein: recombinant; tags: N-terminal GST; dsDNA, one strand shown
T1 sequence: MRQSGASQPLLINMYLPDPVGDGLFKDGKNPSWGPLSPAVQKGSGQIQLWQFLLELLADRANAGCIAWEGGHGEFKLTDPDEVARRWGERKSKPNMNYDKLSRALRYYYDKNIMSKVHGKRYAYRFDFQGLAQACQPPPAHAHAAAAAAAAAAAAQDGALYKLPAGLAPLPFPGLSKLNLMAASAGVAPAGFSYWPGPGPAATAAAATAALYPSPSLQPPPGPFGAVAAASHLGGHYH
In short: (§1)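 Binding signal is each hexamer's read frequency for a factor divided by its frequency in the tag-only sample. The factors were GST-fused human transcription factors from yeast, captured on glutathione beads, DNA-barcoded and pooled with that sample. Pools were incubated with 200 nmole of a random double-stranded 16-mer DNA library in Tris/NaCl/DTT/glycerol buffer at room temperature for 30 min, then washed, crosslinked with 0.1% formaldehyde, proximity-ligated with BsaI/T4 ligase (1 h, 37 °C), PCR-amplified and sequenced on an Illumina NextSeq500.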

ETV5 = ETV5 (Homo sapiens, UniProt P41161 1-510); conditions: protein: recombinant; tags: N-terminal GST; dsDNA, one strand shown
In short: as §1

HSF1 = HSF1 (Homo sapiens, UniProt Q00613 1-529); conditions: protein: recombinant; tags: N-terminal GST; chain copies: 3; dsDNA, one strand shown
In short: as §1

SPIC = biological target: T2, SPIC (Homo sapiens, UniProt Q8N5J4 1-248); conditions: protein: recombinant; tags: N-terminal GST; dsDNA, one strand shown
T2 sequence: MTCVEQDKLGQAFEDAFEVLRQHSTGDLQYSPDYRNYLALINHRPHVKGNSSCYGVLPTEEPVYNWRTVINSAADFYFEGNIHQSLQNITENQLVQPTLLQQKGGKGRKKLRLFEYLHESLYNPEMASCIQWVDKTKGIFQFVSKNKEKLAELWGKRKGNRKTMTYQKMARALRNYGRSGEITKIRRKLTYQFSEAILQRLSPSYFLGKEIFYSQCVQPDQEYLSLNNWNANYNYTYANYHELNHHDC
In short: as §1

ELK4 = biological target: T3, ELK4 (Homo sapiens, UniProt P28324-2 1-405); conditions: protein: recombinant; tags: N-terminal GST; dsDNA, one strand shown
T3 sequence: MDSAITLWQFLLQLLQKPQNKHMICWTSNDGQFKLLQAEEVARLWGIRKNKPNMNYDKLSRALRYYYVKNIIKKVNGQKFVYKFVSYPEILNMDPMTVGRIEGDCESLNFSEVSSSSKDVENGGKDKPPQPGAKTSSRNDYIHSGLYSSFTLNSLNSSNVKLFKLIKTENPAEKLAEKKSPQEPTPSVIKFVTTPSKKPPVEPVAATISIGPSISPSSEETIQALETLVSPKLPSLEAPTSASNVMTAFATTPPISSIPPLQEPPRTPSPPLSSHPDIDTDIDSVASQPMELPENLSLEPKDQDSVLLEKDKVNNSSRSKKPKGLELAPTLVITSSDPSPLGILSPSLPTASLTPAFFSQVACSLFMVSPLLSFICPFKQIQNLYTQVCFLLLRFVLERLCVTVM
In short: as §1

ETV2 = biological target: T4, ETV2 (Homo sapiens, UniProt O00321 1-342); conditions: protein: recombinant; tags: N-terminal GST; dsDNA, one strand shown
T4 sequence: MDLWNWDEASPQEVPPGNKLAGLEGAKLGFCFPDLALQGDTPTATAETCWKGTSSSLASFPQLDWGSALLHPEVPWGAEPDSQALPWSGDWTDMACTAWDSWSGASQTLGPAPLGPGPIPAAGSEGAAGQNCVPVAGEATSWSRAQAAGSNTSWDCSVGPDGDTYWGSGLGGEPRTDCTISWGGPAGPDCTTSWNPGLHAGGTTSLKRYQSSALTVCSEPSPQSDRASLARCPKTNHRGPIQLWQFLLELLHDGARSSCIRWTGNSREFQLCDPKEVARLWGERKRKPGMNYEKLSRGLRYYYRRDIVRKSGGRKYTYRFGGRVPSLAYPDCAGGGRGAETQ
In short: as §1

ELF3 = biological target: T5, ELF3 (Homo sapiens, UniProt P78545 1-371); conditions: protein: recombinant; tags: N-terminal GST; dsDNA, one strand shown
T5 sequence: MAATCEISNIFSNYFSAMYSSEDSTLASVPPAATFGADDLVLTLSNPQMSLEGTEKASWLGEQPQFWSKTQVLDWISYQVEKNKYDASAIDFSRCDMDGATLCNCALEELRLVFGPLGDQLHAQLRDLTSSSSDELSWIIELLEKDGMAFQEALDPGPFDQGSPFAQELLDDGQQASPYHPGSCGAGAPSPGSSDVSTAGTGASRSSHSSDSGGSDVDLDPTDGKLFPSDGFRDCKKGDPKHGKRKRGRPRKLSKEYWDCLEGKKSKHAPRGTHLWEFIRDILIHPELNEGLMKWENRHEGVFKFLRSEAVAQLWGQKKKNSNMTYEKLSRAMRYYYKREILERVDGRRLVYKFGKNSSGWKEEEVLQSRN
In short: as §1

ETV1 = ETV1 (Homo sapiens, UniProt P50549 1-477); conditions: protein: recombinant; tags: N-terminal GST; dsDNA, one strand shown
In short: as §1

ERF = biological target: T6, ERF (Homo sapiens, UniProt P50548 1-548); conditions: protein: recombinant; tags: N-terminal GST; dsDNA, one strand shown
T6 sequence: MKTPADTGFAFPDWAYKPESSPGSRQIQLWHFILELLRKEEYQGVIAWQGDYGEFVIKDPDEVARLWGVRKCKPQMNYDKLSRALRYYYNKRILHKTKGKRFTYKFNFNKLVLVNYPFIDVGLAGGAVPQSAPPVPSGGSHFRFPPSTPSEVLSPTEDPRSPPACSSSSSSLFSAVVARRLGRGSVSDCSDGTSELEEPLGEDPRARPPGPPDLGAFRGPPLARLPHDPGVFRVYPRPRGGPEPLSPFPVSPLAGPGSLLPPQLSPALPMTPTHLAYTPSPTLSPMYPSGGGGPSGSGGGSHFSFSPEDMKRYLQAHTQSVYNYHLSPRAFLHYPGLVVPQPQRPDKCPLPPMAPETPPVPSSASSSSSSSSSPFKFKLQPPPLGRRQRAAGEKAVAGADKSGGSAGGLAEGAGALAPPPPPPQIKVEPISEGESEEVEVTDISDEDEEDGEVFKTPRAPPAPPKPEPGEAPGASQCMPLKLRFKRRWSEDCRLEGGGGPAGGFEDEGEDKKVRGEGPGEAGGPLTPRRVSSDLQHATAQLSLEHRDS
In short: as §1

ETV3L = biological target: T7, ETV3L (Homo sapiens, UniProt Q6ZN32 1-361); conditions: protein: recombinant; tags: N-terminal GST; dsDNA, one strand shown
T7 sequence: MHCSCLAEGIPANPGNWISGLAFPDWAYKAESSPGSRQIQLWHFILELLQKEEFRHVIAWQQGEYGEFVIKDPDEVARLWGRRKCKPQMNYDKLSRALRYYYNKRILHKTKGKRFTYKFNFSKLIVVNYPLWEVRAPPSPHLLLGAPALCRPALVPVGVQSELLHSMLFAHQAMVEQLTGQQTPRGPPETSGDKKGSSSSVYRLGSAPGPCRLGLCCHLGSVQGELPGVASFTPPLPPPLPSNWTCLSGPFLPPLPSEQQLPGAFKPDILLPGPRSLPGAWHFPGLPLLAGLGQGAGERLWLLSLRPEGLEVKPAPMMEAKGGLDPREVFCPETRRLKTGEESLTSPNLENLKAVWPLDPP
In short: as §1

ETS2 = biological target: T8, ETS2 (Homo sapiens, UniProt P15036 1-469); conditions: protein: recombinant; tags: N-terminal GST; dsDNA, one strand shown
T8 sequence: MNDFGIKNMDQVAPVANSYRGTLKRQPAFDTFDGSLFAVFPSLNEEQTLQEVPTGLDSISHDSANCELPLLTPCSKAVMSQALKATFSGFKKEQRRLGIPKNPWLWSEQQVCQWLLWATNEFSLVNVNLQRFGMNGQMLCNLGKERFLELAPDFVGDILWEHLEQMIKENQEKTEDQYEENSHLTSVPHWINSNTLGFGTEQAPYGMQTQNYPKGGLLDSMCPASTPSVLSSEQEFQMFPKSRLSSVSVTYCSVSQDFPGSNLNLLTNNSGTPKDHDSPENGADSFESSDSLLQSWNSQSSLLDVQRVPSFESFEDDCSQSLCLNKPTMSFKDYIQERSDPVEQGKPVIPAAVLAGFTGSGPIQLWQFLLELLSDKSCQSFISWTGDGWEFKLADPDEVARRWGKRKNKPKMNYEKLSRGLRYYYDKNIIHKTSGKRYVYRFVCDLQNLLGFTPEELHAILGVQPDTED
In short: as §1

SPDEF = biological target: T9, SPDEF (Homo sapiens, UniProt O95238 1-335); conditions: protein: recombinant; tags: N-terminal GST; dsDNA, one strand shown
T9 sequence: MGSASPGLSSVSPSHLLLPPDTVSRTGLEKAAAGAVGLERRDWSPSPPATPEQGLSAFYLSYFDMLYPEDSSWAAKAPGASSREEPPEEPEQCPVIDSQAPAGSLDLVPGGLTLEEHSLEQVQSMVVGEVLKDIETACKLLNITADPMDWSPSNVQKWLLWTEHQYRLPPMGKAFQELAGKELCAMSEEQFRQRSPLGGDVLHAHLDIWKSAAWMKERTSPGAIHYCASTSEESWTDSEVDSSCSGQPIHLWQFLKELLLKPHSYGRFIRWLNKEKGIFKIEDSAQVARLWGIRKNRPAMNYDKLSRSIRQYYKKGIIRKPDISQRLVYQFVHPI
In short: as §1

ETV7 = biological target: T10, ETV7 (Homo sapiens, UniProt Q9Y603 1-341); conditions: protein: recombinant; tags: N-terminal GST; dsDNA, one strand shown
T10 sequence: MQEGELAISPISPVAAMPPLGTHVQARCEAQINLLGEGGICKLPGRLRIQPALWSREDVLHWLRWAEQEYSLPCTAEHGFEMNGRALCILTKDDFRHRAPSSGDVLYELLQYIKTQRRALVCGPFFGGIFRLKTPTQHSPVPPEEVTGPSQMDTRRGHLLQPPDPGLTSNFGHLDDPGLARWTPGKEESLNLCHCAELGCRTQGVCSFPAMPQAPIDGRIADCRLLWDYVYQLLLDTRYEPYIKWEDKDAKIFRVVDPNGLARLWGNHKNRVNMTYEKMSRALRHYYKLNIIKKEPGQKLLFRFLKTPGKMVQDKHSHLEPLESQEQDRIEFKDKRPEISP
In short: as §1

ELF5 = biological target: T11, ELF5 (Homo sapiens, UniProt Q9UKW6-2 1-255); conditions: protein: recombinant; tags: N-terminal GST; dsDNA, one strand shown
T11 sequence: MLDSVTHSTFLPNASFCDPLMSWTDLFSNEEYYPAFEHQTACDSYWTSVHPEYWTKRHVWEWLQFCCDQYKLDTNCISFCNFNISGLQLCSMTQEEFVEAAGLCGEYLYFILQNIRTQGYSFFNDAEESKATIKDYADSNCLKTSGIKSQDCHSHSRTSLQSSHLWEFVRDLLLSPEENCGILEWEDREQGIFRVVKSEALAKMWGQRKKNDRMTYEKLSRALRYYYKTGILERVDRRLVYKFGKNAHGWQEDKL
In short: as §1

Chain of HSF1 (Q00613 whole entry): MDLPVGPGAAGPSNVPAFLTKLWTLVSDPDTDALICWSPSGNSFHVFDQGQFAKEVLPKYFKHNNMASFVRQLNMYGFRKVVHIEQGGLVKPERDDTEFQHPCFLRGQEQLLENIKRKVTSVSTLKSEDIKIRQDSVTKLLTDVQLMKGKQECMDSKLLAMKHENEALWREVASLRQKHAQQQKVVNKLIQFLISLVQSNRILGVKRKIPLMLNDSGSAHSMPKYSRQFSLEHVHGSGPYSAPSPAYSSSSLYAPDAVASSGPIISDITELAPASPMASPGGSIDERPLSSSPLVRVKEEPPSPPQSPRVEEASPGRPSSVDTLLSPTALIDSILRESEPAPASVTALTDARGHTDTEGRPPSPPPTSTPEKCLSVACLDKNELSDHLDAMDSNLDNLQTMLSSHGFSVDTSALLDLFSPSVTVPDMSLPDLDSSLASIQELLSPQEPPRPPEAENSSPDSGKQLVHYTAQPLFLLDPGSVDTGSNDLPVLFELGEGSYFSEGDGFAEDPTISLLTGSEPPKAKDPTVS
Chain of ETV5 (P41161 whole entry): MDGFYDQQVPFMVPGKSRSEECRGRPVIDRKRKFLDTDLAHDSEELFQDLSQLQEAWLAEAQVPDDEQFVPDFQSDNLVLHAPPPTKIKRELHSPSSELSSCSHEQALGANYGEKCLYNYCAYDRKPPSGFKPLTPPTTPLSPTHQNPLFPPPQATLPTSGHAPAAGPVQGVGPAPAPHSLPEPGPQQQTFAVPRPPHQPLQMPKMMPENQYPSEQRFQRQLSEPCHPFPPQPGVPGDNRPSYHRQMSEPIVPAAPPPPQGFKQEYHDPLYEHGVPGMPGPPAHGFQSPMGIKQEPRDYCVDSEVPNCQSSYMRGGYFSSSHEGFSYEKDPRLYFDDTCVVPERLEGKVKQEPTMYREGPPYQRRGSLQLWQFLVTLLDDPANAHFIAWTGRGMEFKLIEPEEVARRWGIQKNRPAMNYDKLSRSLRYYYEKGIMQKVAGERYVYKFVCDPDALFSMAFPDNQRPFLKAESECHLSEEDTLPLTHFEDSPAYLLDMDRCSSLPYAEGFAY
Chain of ETV1 (P50549 whole entry): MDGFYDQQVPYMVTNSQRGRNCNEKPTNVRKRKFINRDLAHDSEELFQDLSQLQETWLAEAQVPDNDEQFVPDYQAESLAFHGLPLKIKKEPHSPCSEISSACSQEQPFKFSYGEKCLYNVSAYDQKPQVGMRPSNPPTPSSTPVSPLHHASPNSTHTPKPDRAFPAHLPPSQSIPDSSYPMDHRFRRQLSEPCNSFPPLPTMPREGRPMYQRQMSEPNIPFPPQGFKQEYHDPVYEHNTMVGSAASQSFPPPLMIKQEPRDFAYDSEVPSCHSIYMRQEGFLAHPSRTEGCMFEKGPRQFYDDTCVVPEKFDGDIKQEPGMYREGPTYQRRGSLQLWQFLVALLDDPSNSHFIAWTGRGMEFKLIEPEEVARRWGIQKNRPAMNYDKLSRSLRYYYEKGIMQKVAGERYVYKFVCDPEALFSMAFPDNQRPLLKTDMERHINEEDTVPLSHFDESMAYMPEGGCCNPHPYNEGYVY

TCGCGC
binding signal (FEV): 1.03 fold enrichment (6-mer frequency, TF over GST control)
binding signal (ETV5): 1.02 fold enrichment (6-mer frequency, TF over GST control)
binding signal (HSF1): 1.1 fold enrichment (6-mer frequency, TF over GST control)
binding signal (SPIC): 1.25 fold enrichment (6-mer frequency, TF over GST control)
binding signal (ELK4): 1.03 fold enrichment (6-mer frequency, TF over GST control)
binding signal (ETV2): 1.08 fold enrichment (6-mer frequency, TF over GST control)
binding signal (ELF3): 1.05 fold enrichment (6-mer frequency, TF over GST control)
binding signal (ETV1): 1.13 fold enrichment (6-mer frequency, TF over GST control)
binding signal (ERF): 1.12 fold enrichment (6-mer frequency, TF over GST control)
binding signal (ETV3L): 1.02 fold enrichment (6-mer frequency, TF over GST control)
binding signal (ETS2): 1.12 fold enrichment (6-mer frequency, TF over GST control)
binding signal (SPDEF): 1.14 fold enrichment (6-mer frequency, TF over GST control)
binding signal (ETV7): 1.23 fold enrichment (6-mer frequency, TF over GST control)
binding signal (ELF5): 1.03 fold enrichment (6-mer frequency, TF over GST control)
